Screens (PubChem)
In the library only some 6.8% were active in any assay of this set; here they are far more common.
Pf Dd2 inh – P. falciparum Dd2 growth inhibition | SYBR Green, 72 h; hits give low values | 94,000 tested, 2.3% active | activity change, % at 10 µM; in the data active = activity change below about -80%; inconclusive = no clear call, values can overlap the other calls
T cruzi growth-1 – blocks T. cruzi growth in NIH3T3 culture; AID 624255; inhibition, % at 8.34 µM; T. cruzi beta-gal in NIH3T3, GalScreen luminescence, 90 h; 77,000 tested, 5.9% active;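 active = mean inhibition above about 93%, with at least 55% of replicates each passing it, limit read from the data, passing the limit was not always enough; inconclusive = only one of those two conditions holds; inactive = neither condition holds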
C diff growth – inhibitors of Clostridium difficile growth. growth activity, negative = inhibition, % at 16 µg/mL (by protocol). 86,000 tested, 0.25% active. Clostridium difficile clinical isolate growth, OD600, 24 h; hits give low values;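 active = mean growth activity at or below -80% and every replicate also at or below -80%; inconclusive = mean at or below -80% but some replicate above -80%; inactive = mean growth activity above -80%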
T cruzi growth-2 – blocks T. cruzi growth in NIH3T3 host cells | 5,600 tested, 72% active | T. cruzi beta-gal in NIH3T3, GalScreen luminescence, 90 h | shares compounds with T cruzi growth-1 | inhibition, % at 8.35 µM;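 active = mean replicate inhibition above about 95% and at least 55% of replicates individually reaching it, limit read from the data; inconclusive = only one of the two criteria is met; inactive = neither criterion is met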
T cruzi growth-3 – blocks T. cruzi growth in NIH3T3 host cells. shares compounds with T cruzi growth-1. T. cruzi beta-gal in NIH3T3, GalScreen luminescence, 90 h. inhibition, % at 2.09 µM. 5,600 tested, 21% active. AID 651740;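 active = mean inhibition above about 95%, with at least 55% of replicates also reaching it, limit read from the data; inconclusive = meets just one of the two conditions; inactive = meets neither condition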
NIH3T3 tox – NIH/3T3 (mouse) viability loss; NIH/3T3 viability, CellTiter-Glo ATP luminescence, 90 h; 5,600 tested, 14% active; cytotoxicity (signal decrease), % at 8.35 µM; shares compounds with T cruzi growth-1; AID 651742;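 active = mean signal decrease across replicates above about 35% based on untreated-well scatter, with enough replicates individually passing, limit read from the data; inconclusive = no rule stated though some were filed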
3T3 cytotox 2 – cytotoxicity in mouse NIH/3T3 fibroblasts; shares compounds with T cruzi growth-1; NIH/3T3 viability, CellTiter-Glo ATP luminescence, 90 h; inhibition, % at 24.9 µM; 5,600 tested, 56% active;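 active = mean loss of cell viability signal at or above a set limit, and enough replicates individually reaching it; inconclusive = meets only the mean limit or only the replicate share; inactive = meets neither condition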
Large screens that a line does not name were inactive (follow-up assays come after a bar, where shown).

OC[C@@H]1[C@H](c2ccc(C3=CCCC3)cc2)[C@H]2CN(Cc3cncnc3)CCCCN12	T cruzi growth-1 inconclusive | T cruzi growth-2 inactive | T cruzi growth-3 inactive | NIH3T3 tox inactive | 3T3 cytotox 2 45.8
C[C@@H]1CCCCO[C@@H](CN(C)Cc2ccc(Cl)c(Cl)c2)[C@@H](C)CN([C@H](C)CO)C(=O)c2cc(NS(=O)(=O)c3cccs3)ccc2O1	T cruzi growth-1 115 | T cruzi growth-2 97 | T cruzi growth-3 inactive | NIH3T3 tox inactive | 3T3 cytotox 2 50
Cn1cnc(S(=O)(=O)N[C@H]2CC[C@H](CC(=O)Nc3ccccc3)O[C@H]2CO)c1	none (no result: Pf Dd2 inh, T cruzi growth-1)
CC(=O)N(C)C[C@H]1Oc2cc(Br)ccc2S(=O)(=O)N([C@@H](C)CO)C[C@@H]1C	none
C[C@@H]1CN([C@@H](C)CO)C(=O)c2cc(C#CC3CCCCC3)cnc2O[C@H]1CN(C)S(=O)(=O)c1ccc(F)cc1	T cruzi growth-1 100.5 | T cruzi growth-2 105.0 | T cruzi growth-3 97.8 | NIH3T3 tox inactive | 3T3 cytotox 2 99.0
CC=Cc1ccc2n(c1=O)C[C@H]1[C@H](CO)[C@@H](C(=O)NCCC)[C@@H]2N1CCC(F)(F)F (mixture of isomers)	none
CN1C(=O)c2cc(NC(=O)c3cscn3)ccc2OC[C@@H]2O[C@@H](CC(=O)N3CCOCC3)CC[C@@H]21	none
C[C@H]1CN([C@@H](C)CO)C(=O)c2c(c3ccccc3n2C)-c2ccccc2CO[C@H]1CN(C)C(=O)Nc1ccc2c(c1)OCO2	none
O=C(C[C@H]1C[C@H]2c3cc(NC(=O)c4cccnc4)ccc3O[C@H]2[C@@H](CO)O1)NCc1ccncc1	none
C[C@H](CO)N1C[C@H](C)[C@@H](CN(C)Cc2ccncc2)OCCCC[C@H](C)Oc2ccc(NS(=O)(=O)c3cccs3)cc2C1=O	none
C[C@H](CO)N1C[C@H](C)[C@H](CN(C)Cc2ccccc2)Oc2ccc(NC(=O)Nc3cccc4ccccc34)cc2CC1=O	none
Cc1noc(C)c1NC(=O)N(C)C[C@@H]1OCCCC[C@H](C)Oc2ccc(NC(=O)c3ccncc3)cc2C(=O)N([C@H](C)CO)C[C@H]1C	none
N#C[C@@H]1[C@@H](c2ccccc2)[C@H](CO)N1C(=O)CN1CCOCC1	none
C[C@@H]1CN([C@H](C)CO)C(=O)c2cc(NC(=O)Nc3cccc4ccccc34)ccc2O[C@@H](C)CCCCO[C@H]1CN(C)Cc1ccncc1	T cruzi growth-1 99.7 | T cruzi growth-2 107.2 | T cruzi growth-3 inactive | NIH3T3 tox 36.3 | 3T3 cytotox 2 46.9
COc1ccccc1C#Cc1ccc2c(c1)O[C@H](CN(C)Cc1ccncc1)[C@H](C)CN([C@H](C)CO)S2(=O)=O	T cruzi growth-1 112.4 | T cruzi growth-2 104.4 | T cruzi growth-3 inactive | NIH3T3 tox inactive | 3T3 cytotox 2 inactive
C[C@H](CO)N1C[C@H](C)[C@@H](CN(C)Cc2ccccc2F)Oc2ncc(C#CCN(C)C)cc2C1=O	none
CCCNC(=O)N1CCC2(CC1)CN(Cc1cccc(F)c1)[C@@H](CO)c1[nH]c3cc(OC)ccc3c12	none (no result: T cruzi growth-1)
CN(C)CC(=O)N[C@@H]1C=C[C@@H](CC(=O)NCc2ccccc2F)O[C@H]1CO	none
C[C@@H]1CN([C@@H](C)CO)C(=O)c2cc(NS(=O)(=O)c3ccc(F)cc3)ccc2O[C@@H]1CN(C)S(=O)(=O)c1ccc(Cl)cc1	T cruzi growth-1 92 | T cruzi growth-2 110 | T cruzi growth-3 inactive | NIH3T3 tox inactive | 3T3 cytotox 2 46
O=C(NC[C@@H]1[C@@H](c2ccccc2)[C@@H](CO)N1C(=O)Cc1cccnc1)C1CCC1	none
COc1ccc(C#Cc2cnc3c(c2)C(=O)N([C@@H](C)CO)C[C@@H](C)[C@@H](CN(C)C(=O)Nc2cccc(OC)c2)O3)cc1	T cruzi growth-1 inconclusive | T cruzi growth-2 109 | T cruzi growth-3 inactive | NIH3T3 tox inactive | 3T3 cytotox 2 inactive
COc1ccc(NC(=O)Nc2ccc3c(c2)[C@@H]2C[C@@H](CC(=O)NCc4ccccn4)O[C@@H](CO)[C@@H]2O3)cc1	none
CCCNC(=O)C[C@H]1C[C@H]2c3cc(NC(=O)CN(C)C)ccc3O[C@H]2[C@@H](CO)O1	T cruzi growth-1 101 | T cruzi growth-2 inactive | T cruzi growth-3 inactive | NIH3T3 tox inactive | 3T3 cytotox 2 inactive
CCCNC(=O)N(C)C[C@@H]1Oc2cc(C#Cc3cccc(F)c3)ccc2S(=O)(=O)N([C@H](C)CO)C[C@@H]1C	T cruzi growth-1 116 | T cruzi growth-2 111 | T cruzi growth-3 inactive | NIH3T3 tox inactive | 3T3 cytotox 2 47
C[C@@H]1CN([C@H](C)CO)C(=O)c2cc(NC(=O)Cn3cnnn3)ccc2O[C@@H]1CN(C)S(C)(=O)=O	none
C[C@@H]1CCCCO[C@H](CN(C)S(=O)(=O)c2ccc(F)cc2)[C@@H](C)CN([C@@H](C)CO)C(=O)c2cc(NC(=O)Nc3ccc(F)cc3)ccc2O1	T cruzi growth-1 100.1 | T cruzi growth-2 108.1 | T cruzi growth-3 inactive | NIH3T3 tox inactive | 3T3 cytotox 2 50.9
C[C@@H]1CN([C@@H](C)CO)S(=O)(=O)c2ccc(C#Cc3ccccc3)cc2O[C@@H]1CN(C)S(=O)(=O)c1ccccc1F	T cruzi growth-1 123 | T cruzi growth-2 105 | T cruzi growth-3 109 | NIH3T3 tox inactive | 3T3 cytotox 2 47
Cc1cccc(-c2ccc([C@H]3[C@@H](CO)N4CCCCN(S(=O)(=O)c5cn(C)cn5)C[C@@H]34)cc2)c1	none
CN(C)C(=O)c1ccc(-c2ccc([C@@H]3[C@@H](CO)N4CCCCN(Cc5cccnc5)C[C@H]34)cc2)cc1	none
C[C@H](NC(=O)C[C@@H]1C=C[C@H](NC(=O)Nc2ccc3c(c2)OCO3)[C@@H](CO)O1)c1ccccc1	none (no result: C diff growth)
C[C@H](CO)N1C[C@H](C)[C@@H](CN(C)C(=O)C2CCCCC2)Oc2cc(C#CCN(C)C)ccc2S1(=O)=O	none (no result: T cruzi growth-1)
O=S(=O)(c1ccccc1)N1CCCCN2[C@H](C1)[C@H](c1ccc(C#CC3CCCC3)cc1)[C@@H]2CO	none
C[C@H]1CN([C@@H](C)CO)C(=O)c2cccc(N(C)C)c2O[C@@H]1CN(C)C(=O)Nc1cccc2ccccc12	none
C[C@@H]1CCCCO[C@@H](CN(C)S(=O)(=O)c2ccc(Cl)cc2)[C@@H](C)CN([C@H](C)CO)C(=O)c2cc(NS(=O)(=O)c3ccc(F)cc3)ccc2O1	none
CCc1cnc(N2[C@H](CO)[C@@H](c3ccc(C#CC(C)C)cc3)[C@@H]2C#N)s1	T cruzi growth-1 99 | T cruzi growth-2 101 | T cruzi growth-3 104 | NIH3T3 tox inactive | 3T3 cytotox 2 52
CCCNC(=O)N(C)C[C@@H]1Oc2ncc(C#CCC3CCCC3)cc2C(=O)N([C@H](C)CO)C[C@H]1C	none
